# Compounds with a hit are over-represented: about 19% of the library has one in this group of screens.
# KB-V1 MDR tox – kills drug-selected multidrug resistant KB-V1 cells; KB-V1 MDR cells viability, CellTiter-Glo, 72 h; Potency, µM (doses to about 46.1 µM), usual class: cytotoxic; 400,000 tested, 3.4% active; AID 1347076; note: nearly all actives have a fitted effect of over 60% in size
#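 KB-V1 cells (P-gp-expressing MDR subline of KB-3-1) in phenol-red-free DMEM with 10% FBS were exposed to library compounds over a concentration series for 72 h at 37 degrees C. Viability read by CellTiter-Glo luminescence; concentration-effect curves fitted after normalization.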
# TDP1 cell CPT – growth inhibition of DT40 Tdp1-/-;hTDP1 cells with camptothecin (screen for TDP1 inhibitors); chicken DT40 Tdp1-/-;hTDP1 cells + 20 nM CPT, ATP luminescence, 48 h; Potency, µM (series often up to 46.2 µM), without a hit: top-dose activity change, negative = growth inhibition, most hits filed as inhibitors; 420,000 tested, 12% active; note: nearly all actives have a fitted effect of over 55% in size
#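 Chicken DT40 Tdp1-/- cells stably complemented with human TDP1 were seeded at 400 cells/well in medium containing 20 nM camptothecin, exposed to pin-transferred compounds, and grown at 37 °C for at least 48 hr. Viability was read as ATP luminescence.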
# HT1080 IDH1KD tx – toxicity to HT-1080 IDH1 knockdown cells (counter line). AID 686971. 360,000 tested, 2% active. Potency, µM (doses to about 46.1 µM), inactives show at the highest dose activity, negative = toxicity, actives largely listed as cytotoxic. HT-1080 IDH1 knockdown viability, ATP luminescence, 48 h;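 note: 0% = DMSO wells and -100% = cell-free medium wells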
#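 HT-1080-IDH1KD cells (IDH1 knocked down), 750/well in RPMI with 5% FBS, treated with compound 48 h at 37 degrees C. Viability by CellTiter-Glo luminescence, normalised to DMSO and no-cell wells; concentration-response curves classed.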
# HT1080NT lethal – kills 2HG-producing HT-1080-NT fibrosarcoma cells; HT-1080-NT fibrosarcoma viability, CellTiter-Glo ATP luminescence, 48 h; Potency, µM (highest dose often 46.1 µM), without a hit: at the highest dose activity, negative = less viability, actives largely listed as cytotoxic; 360,000 tested, 1.6% active; AID 686970;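 note: NT is the 2HG producing partner of a matched IDH1 knockdown line; 0% = DMSO-treated cells and -100% = media-only wells without cells; nearly all actives have a fitted effect of over 55% in size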
#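 HT-1080-NT fibrosarcoma cells (2HG-overproducing), 750 cells/well in RPMI with 5% FBS, dosed after 2 h and incubated 48 h at 37C. CellTiter-Glo luminescence normalized to DMSO and no-cell wells; concentration-response curves fitted and classed.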
# DT40 TDP1 no CPT – qHTS for Inhibitors of human tyrosyl-DNA phosphodiesterase 1 (TDP1): qHTS in cells in absence of CPT; DT40 Tdp1-/- hTDP1 cells, no CPT, ATP luminescence, 48 h; Potency, µM (titrated, usually from 46.2 µM), for the others: top-dose activity change, negative = growth inhibition, most hits filed as inhibitors; 420,000 tested, 15% active; note: nearly all actives have a fitted effect of over 55% in size
#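 Compound effects on proliferation are scored in DT40 Tdp1-/-;hTDP1 cells in the absence of CPT. ATP levels (CellTiter-Glo luminescence) are recorded after a ≥48 hr, 37 °C incubation.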
# KB-3-1 tox – KB-3-1 parental cell cytotoxicity; 400,000 tested, 1.4% active; Potency, µM (highest dose often 46.1 µM), actives largely listed as cytotoxic; KB-3-1 viability, CellTiter-Glo ATP luminescence, 72 h; note: nearly all actives have a fitted effect of over 60% in size
#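 KB-3-1 cells, DMEM (no phenol red) + 10% FBS; compound by pin transfer, 72 h, 37 °C. Readout: CellTiter-Glo luminescence after 10 min. Data normalized, curve-fitted.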
# * marks the source's active call; other numbers are inactive results; i = inactive; u = inconclusive; x = no result shown; ! = repeats disagree; [ ] = dose if it differs, or a comment. Calls come from the whole dose curve; as a rule, active = well fitted curve in the direction sought with a large enough effect; inconclusive = small, poorly fitted or top-dose-only effect, or another doubt; inactive = no such curve, though single readings can be large; an effect the other way counts as inactive or inconclusive. Unless noted, % is set by controls: 0 for no effect and ±100 for the full control effect; potency is the fitted concentration of half-maximal effect.
SMILES,KB-V1 MDR tox,TDP1 cell CPT,HT1080 IDH1KD tx,HT1080NT lethal,DT40 TDP1 no CPT,KB-3-1 tox
CCOC(=O)CC(SP(=S)(OC)OC)C(=O)OCC (stereo unspecified),x,0.022µM*!,x,x,4.3µM*!,x
CCOc1ccc(-c2cc(C(=O)N3CCC4(CC3)OCCO4)c3ccccc3n2)cc1,i,5.2µM*,10%,1%,u,i
CC=C(CC)C1(CC)C(=O)NC(=S)NC1=O,i,7%,11%,2%,4%,i
O=C(O)c1ccccc1-c1c2cc(Br)c(=O)cc-2oc2[c]([Hg])c(O)c(Br)cc12,x,1.5µM*,x,x,0.58µM*,x
CC(=O)c1cccc(OCC(=O)N2CCN(CC(=O)Nc3cccc(F)c3)CC2)c1,i,-5%,0%,-2%,u,i
O=C1CN=C(c2ccccc2Cl)c2cc(Br)ccc2N1,u,15%,-17%,-21%,u,i
CCOc1ccc(-c2cc(C)[n+](CCc3ccc(OC)c(OC)c3)c(-c3ccc(OCC)cc3)c2)cc1,i,0.82µM*,16µM*,21µM*,1.2µM*,5.8µM*
COC(=O)C1=C(c2ccc(OCc3ccccc3)cc2)C[C@@H]2CC[C@H]1N2C(=O)NCCCCc1ccccc1,u,u,-11%,-21%,18µM*,u
O=[N+]([O-])c1ccc(N2CCNCC2)cc1NCc1ccco1,i,2%,2%,6%,-25%,i
C[n+]1ccc(-c2cc[n+](C)cc2)cc1,i,-1%,-28%,u,-4%,i
CN(C)C(=O)Oc1ccc(Cl)c2cccnc12,i,6%,12%,1%,-18%,i
COc1cccc(OC)c1C1=NCC(=O)Nc2c1oc1ccc(Br)cc21,u,0.92µM*,2.9µM*,u,0.92µM*,i
CC(=O)Nc1ccc(S(=O)(=O)N(C)CCOCc2ccccc2)cc1,u,23µM*,-3%[9.24 µM],-18%,18µM*,u
CCC[N+]12CCC(CC1)C(=C(c1ccccc1)c1ccccc1)C2,i,15µM*,-9%,-9%,21µM*,i
Cc1cccn2c(=O)cc(COc3cccc(NC(=O)COc4ccc(F)cc4)c3)nc12,x,u,x,x,8.2µM*,x
c1cnc(N2CCC3(CCNCC3)CC2)nc1,x,u,x,x,23µM*,x
COc1ccc(C2N(c3cc(C)on3)C(=O)C3CCCN32)cc1 (stereo unspecified),i,-19%,28%,4%,-3%,i
COC(=O)N1CCC2(CCN(CC(C)C)CC2)CC1,x,-7%,x,x,-11%,x
COc1ccc(NC(=O)CCc2nc(C3=CCN(Cc4cccc(Cl)c4)CC3)no2)cc1OC,i,16µM*,x,x,12µM*,i
CCOC(=O)[C@]12Cc3ccccc3[C@H]1N(C)C(=O)c1cc(OC)ccc12,7.3µM*,23µM*,u,u,15µM*,9.2µM*
COC(=O)C1=C(c2c(C)noc2C)C[C@@H]2CC[C@H]1N2C(=O)N1CCCCC1,i,-16%,0%,22%,-7%,i
COc1ccc(OC(=O)N(C)C[C@@H]2OCc3cnnn3CCCC(=O)N([C@@H](C)CO)C[C@@H]2C)cc1,i,-3%,3%,-1%,-25%,i
O=C(/C=C/c1ccc2c(c1)OCO2)c1c(O)n(CCc2ccccc2)c(=O)[nH]c1=O,13µM*,u,0%,0%,u,u
CC(=O)[C@@]1(O)CC[C@H]2[C@@H]3CCC4=CC(=O)CC[C@]4(C)C3(F)[C@@H](O)C[C@@]21C (stereo partly specified),x,13%,x,x,-14%,x
C=Cn1ccnc1P(O)(=S)c1nc(C)c(CCOC(C)=O)s1 (stereo unspecified),i,10%,3%,1%,5%,i
SMILES,KB-V1 MDR tox,TDP1 cell CPT,HT1080 IDH1KD tx,HT1080NT lethal,DT40 TDP1 no CPT,KB-3-1 tox
COc1cccc(C(=O)C2CCCN(Cc3ccc4nsnc4c3)C2)c1 (stereo unspecified),u,u,-2%,-14%,u,i
CCOC(=O)[C@]12Cc3c(cc(OC)c(OC)c3OC)[C@H]1N(C)C(=O)c1cc(OC)ccc12,3.7µM*,10µM*,u,15µM*,9.2µM*,2.9µM*
N#CC(C#N)=NNc1ccc(-n2ccc(C(F)(F)F)n2)cc1,i,2.3µM*,4.6µM*,u,1.6µM*,u
CCN1/C(=C\C=C\C2=[N+](CC)c3ccccc3C2(C)C)C(C)(C)c2ccccc21,21µM*,0.092µM*,2.6µM*,0.65µM*,0.15µM*,u
C[N+](C)(N)CCOC(=O)C(O)(c1ccccc1)C1CCCCC1 (stereo unspecified),i,-1%,1%,2%,-3%,i
Clc1cccc(C(c2ccc3nc[nH]c3c2)n2ccnc2)c1 (stereo unspecified),x,u,x,x,27µM*,x
Cc1cc(N2C(=O)C3CCCN3C2c2sccc2C)no1 (stereo unspecified),i,15%,5%,3%,-3%,i
COC(=O)C1=C(c2ccc(OC(F)(F)F)cc2)C[C@@H]2CC[C@H]1N2C(=O)NCc1cccc2ccccc12,i,u,u,-14%,u,u
CC(C)CCn1c(N)c(C(=O)OCC2CCCO2)c2nc3ccccc3nc21 (stereo unspecified),u,u,21µM*,u,u,i
O=C1Nc2ccc(Cl)cc2C(c2ccccc2Cl)=NC1O (stereo unspecified),x,u,x,x,-95%,x
O.O.O.O=C([O-])C(O)C(O)C(=O)[O-].O=C([O-])C(O)C(O)C(=O)[O-].[K+].[K+].[Sb].[Sb] (stereo unspecified),x,-9%,x,x,-29%,x
CCCCCc1cc(O)c2c(c1)OC(C)(C)c1ccc(C)cc1-2,x,17µM*,x,x,9.4µM*,x

# Assay outcomes: PubChem, National Center for Advancing Translational Sciences (NCATS)
